# In the supplement of paper PMC6555819:
# Assays:
# Test in all cases: PBM binding z-score (relative to random genomic background probes); higher = stronger binding; sequences stand for … in GC…GCGATTGACAGCGTAGAATGAAGG
# [1] = system: FXR:RXRa (NR concentration 270 nM, RXRa partner concentration 90 nM)
# How it was run: (§1)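 Each nuclear receptor dimer, without ligand, was incubated for 1 h on custom Agilent 4×180K protein-binding microarrays. Binding was detected with antibodies against each partner (one per run), and scanned fluorescence was regression-normalized. The binding z-scores are referenced to random human genomic background probes.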
# [2] = system: LXRa:RXRa (NR concentration 270 nM, RXRa partner concentration 90 nM)
# How it was run: as §1
# [3] = system: LXRa homodimer (NR concentration 270 nM)
# How it was run: as §1
# [4] = system: LXRb:RXRa (NR concentration 270 nM, RXRa partner concentration 90 nM)
# How it was run: as §1
# [5] = system: LXRb homodimer (NR concentration 270 nM)
# How it was run: as §1
# [6] = system: PPARa:RXRa (NR concentration 270 nM, RXRa partner concentration 90 nM)
# How it was run: as §1
# [7] = system: PPARg:RXRa (NR concentration 180 nM, RXRa partner concentration 90 nM)
# How it was run: as §1
# [8] = system: PPARg:RXRa 270nM:90nM, anti-RXR (NR concentration 270 nM, RXRa partner concentration 90 nM)
# How it was run: as §1
# [9] = system: PPARg:RXRa 30nM:10nM, anti-RXR (NR concentration 30 nM, RXRa partner concentration 10 nM)
# How it was run: as §1
# [10] = system: PPARg:RXRa 90nM:30nM, anti-RXR (NR concentration 90 nM, RXRa partner concentration 30 nM)
# How it was run: as §1
# [11] = system: PPARg:RXRa DBDmut IVT, anti-RXR (DBD mutation: RXRa K156A/R161A, NR concentration 270 nM, RXRa partner concentration 90 nM)
# How it was run: as §1
# [12] = system: PPARg:RXRa IVT, anti-PPARg (NR concentration 270 nM, RXRa partner concentration 90 nM)
# How it was run: as §1
# [13] = system: PPARg DBDmut:RXRa IVT, anti-PPARg (DBD mutation: PPARg1 K132A/R137A, NR concentration 270 nM, RXRa partner concentration 90 nM)
# How it was run: as §1
# [14] = system: PPARg DBDmut IVT, anti-PPARg (DBD mutation: PPARg1 K132A/R137A, NR concentration 270 nM)
# How it was run: as §1
# [15] = system: PPARg homodimer (NR concentration 180 nM)
# How it was run: as §1
# [16] = system: PXR:RXRa (NR concentration 270 nM, RXRa partner concentration 90 nM)
# How it was run: as §1
# [17] = system: PXR homodimer (NR concentration 270 nM)
# How it was run: as §1
# [18] = system: RARa:RXR (NR concentration 270 nM, RXRa partner concentration 90 nM)
# How it was run: as §1
# [19] = system: RARa homodimer (NR concentration 270 nM)
# How it was run: as §1
# [20] = system: RARb:RXRa (NR concentration 270 nM, RXRa partner concentration 90 nM)
# How it was run: as §1
Sequence,PBM binding z-score [1],PBM binding z-score [2],PBM binding z-score [3],PBM binding z-score [4],PBM binding z-score [5],PBM binding z-score [6],PBM binding z-score [7],PBM binding z-score [8],PBM binding z-score [9],PBM binding z-score [10],PBM binding z-score [11],PBM binding z-score [12],PBM binding z-score [13],PBM binding z-score [14],PBM binding z-score [15],PBM binding z-score [16],PBM binding z-score [17],PBM binding z-score [18],PBM binding z-score [19],PBM binding z-score [20]
CGAACTAGGTCACGGACAGTGAATCTCCGCACGC,4.87,3.34,0.231,2.64,-0.137,5.68,9.36,7.68,5.94,7.84,8.66,9.1,8.25,6.07,4.94,2.4,-0.165,3.61,1.22,4.35
CCTCGGAGGACAGAAGGTTAGAGCTGTCCGCTTT,0.0561,0.0136,-0.236,-0.312,-1.14,-0.123,-0.506,-0.434,-0.944,-0.855,-0.501,-0.792,-1.88,-2.87,-0.233,-0.354,-0.764,0.0468,-1.07,1.12
CCTACTGGGCCATCAGGTCTTTGATATCAACGTT,-0.207,-0.321,-0.21,-0.159,-0.568,0.508,0.773,1.66,0.0943,1.01,4.27,4.11,-0.465,-0.285,0.396,-0.399,-0.181,-0.151,-0.266,0.423
CCTTACGGGTCAAAGTTATAGCACGGGTGGTACG,6.21,3.95,0.182,3.42,0.711,5.06,5.04,5.46,2.56,4.63,1.88,3.45,0.255,0.0478,2.1,3.35,0.317,4.38,1,3.7
CGAACTAGGTCATTGACAGGAAAGTGAATAGTAA,4.94,2.6,0.115,2.01,-0.078,4.67,7.36,6.32,3.65,5.55,7.79,8.25,2.11,2.92,1.37,1.37,0.599,2.02,0.0841,3.59
AGAACGAGGACACGCTGAGTTGATAGCAGAGTAG,0.477,-0.638,-0.296,-0.945,-0.622,-0.44,0.748,-0.466,0.251,-0.327,1.51,1.16,-0.315,0.431,0.209,-0.361,0.196,-0.397,-0.0719,1.4
ACAGAGAGGTGAGTGAAGGTAACTCAGCTGGACG,0.855,0.573,-0.279,0.265,0.454,1.26,0.736,0.54,-0.194,0.056,1.71,1.65,0.674,-0.716,0.508,0.337,0.0847,0.565,0.175,1.48
AGAACGAGGCCAATGAGTTGATAGCACGGGTGGC,-0.177,-0.455,-0.576,-0.817,-0.913,0.0353,0.81,-0.06,-0.388,0.093,1.54,0.862,0.703,0.331,-0.093,0.214,0.741,-0.114,0.0259,0.946
GGAACGAGGGCAAGTTGATAACAGAGTTTGATGG,0.773,0.307,-0.071,0.262,-0.233,1.76,1.52,1.14,0.316,1.03,3.17,2.87,0.0927,0.0422,0.807,0.857,0.526,0.565,-0.181,2.38
